# Measurements from PubChem BioAssay AID588342 (National Center for Advancing Translational Sciences (NCATS), 2011).
# About 25,000 (6.9%) of roughly 360,000 compounds were called active. Roughly 9% stayed inconclusive and do not appear here. The sample holds actives, similar compounds and a random draw of the others, so the mix is not that of the screen. Calls come from the whole dose curve; as a rule, active = well fitted inhibition curve with a large enough effect; inconclusive = small, poorly fitted or top-dose-only effect; inactive = flat fitted curve, though single readings scatter.
# Biological target: Luciferin 4-monooxygenase (Photinus pyralis) (UniProt P08659)
# Test: qHTS profiling assay for firefly luciferase inhibitor/activator using purifed enzyme and Km concentrations of substrates (counterscreen for miR-21 project); note: nearly all actives have a fitted effect of over 55% in size;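 for activity change, negative = inhibition: plate controls were vehicle for no effect and reference inhibitor for full effect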
# Conditions: purified FLuc, luminescence inhibition; series mostly up to 57.5 µM; activity change, negative = inhibition: at the top concentration
# How it was run: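 Purified P. pyralis luciferase, 10 nM final, with Km-level 10 uM D-luciferin and 10 uM ATP in 50 mM Tris acetate pH 7.5, 10 mM Mg acetate, 0.01% Tween-20, 0.05% BSA; 6-point qHTS titration about 60 µM downward; luminescence read.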
# Potency is the fitted concentration of half-maximal effect.
# Sequence of Luciferin 4-monooxygenase (Photinus pyralis) (P08659 whole entry, looked up): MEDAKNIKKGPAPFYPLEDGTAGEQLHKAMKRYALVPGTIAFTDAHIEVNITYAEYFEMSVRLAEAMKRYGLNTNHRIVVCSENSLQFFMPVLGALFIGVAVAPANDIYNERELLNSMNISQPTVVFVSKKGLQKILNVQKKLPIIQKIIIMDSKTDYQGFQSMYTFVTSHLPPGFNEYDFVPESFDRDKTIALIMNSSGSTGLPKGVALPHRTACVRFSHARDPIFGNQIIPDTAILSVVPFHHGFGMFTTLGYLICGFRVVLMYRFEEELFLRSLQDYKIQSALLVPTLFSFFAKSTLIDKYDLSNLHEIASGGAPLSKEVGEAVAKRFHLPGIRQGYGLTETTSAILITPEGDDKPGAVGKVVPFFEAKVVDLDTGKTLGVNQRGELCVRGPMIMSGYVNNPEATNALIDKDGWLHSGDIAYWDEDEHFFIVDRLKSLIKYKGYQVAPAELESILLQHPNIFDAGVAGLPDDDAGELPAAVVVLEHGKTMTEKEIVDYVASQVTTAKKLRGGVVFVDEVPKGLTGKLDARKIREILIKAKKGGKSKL
SMILES,"activity change, negative = inhibition",Potency
OC(c1ccccc1)C(CN1CCOCC1)c1ccccc1 (configuration not stated),-1.86% (inactive),–
Cc1ccc(C)c2c1cc(C)c1nnc(SCC(=O)Nc3cccc(C(=O)O)c3)n12,1.26% (inactive),–
COc1cccc(NC(=O)N2CCN(C(=O)c3nsc4ccccc34)CC2)c1,5.08% (inactive),–
COc1ccc(S(=O)(=O)NCCSc2nnnn2-c2ccccc2)cc1,7.96% (inactive),–
Cn1c(SCC(=O)N/N=C/c2ccc(O)c(O)c2)nc2ccccc21,-14.5% (inactive),–
COc1cccc(NC(=O)c2ccccc2SC)c1,-17.2% (inactive),–
COc1ccccc1Nc1ncnc2c1oc1ccccc12,–,13.5 µM (active)
CCc1cnc2c(c1SCC(=O)c1ccccc1)c(=O)n(C)c(=O)n2C,0.976% (inactive),–
Cc1cccnc1CCNC(=O)C1CCC(=O)N(Cc2cccc(F)c2)C1 (configuration not stated),1.04% (inactive),–
CC(=O)Nc1cccc(Nc2nc(-c3cccs3)nc3ccccc23)c1,–,23.9 µM (active)
CCc1cc(C(N)=O)c(NC(=O)c2ccc(OC)cc2)s1,–,6.01 µM (active)
CCOC(=O)c1c(NC(=O)c2ccc(S(=O)(=O)N(CC)CC)cc2)sc2c1CCCCC2,-3.1% (inactive),–
Cc1ccc(C(=O)COC(=O)CCN2C(=O)C3C4CCC(C4)C3C2=O)cc1C (configuration not stated),–,10.7 µM (active)
COc1ccc([N+](=O)[O-])cc1NC(=O)CCc1ccccc1,-4.23% (inactive),–
N#CC(=C1SC=CS1)c1nc(-c2ccccc2)cs1,–,7.57 µM (active)
Cc1ccccc1NC(=O)Cc1nc(COC(=O)c2ccc(C(F)(F)F)cc2)cs1,3.93% (inactive),–
CCCC(=O)Nc1cccc(NC(=S)NC(=O)C(C)Oc2ccc(Cl)cc2Cl)c1 (configuration not stated),0.164% (inactive),–
Nc1c(N(CCCO)C(=O)C2CCCC2)c(=O)[nH]c(=O)n1Cc1ccccc1,0.813% (inactive),–
O=C(O)c1c(CNCc2cccc(F)c2)c2ccccc2n1Cc1ccccc1,-11.7% (inactive),–
CCOC(=O)c1cccc(NC(=O)c2cc(CN3CCCC3)on2)c1,-19.1% (inactive),–
Cc1cccc(-n2nc3c(c2NC(=O)c2cc4ccccc4o2)CS(=O)(=O)C3)c1,-0.868% (inactive),–
CCN(CC)c1ccc(/C=N/NC(=O)c2cnccn2)c(O)c1,–,9.53 µM (active)
COc1ccccc1CNc1nccn(-c2ccc(F)cc2)c1=O,-2.26% (inactive),–

SMILES,"activity change, negative = inhibition",Potency
O=C(CSc1ncnc2sccc12)N1CCN(C(=O)c2cccs2)CC1,-7.48% (inactive),–
Cc1ccc(C(=O)Cn2cccn2)cc1,–,inactive
O=C(NC1=NCCS1)[C@H](Cc1ccccc1)N1C(=O)c2ccccc2C1=O,2.88% (inactive),–
O=S(=O)(NCc1ccco1)c1cnc(Cl)c(Cl)c1,-0.879% (inactive),–
O=C(NNS(=O)(=O)c1ccccc1C(F)(F)F)c1cc2ncc(C(F)(F)F)cc2s1,0.509% (inactive),–
Cc1cc(N2CCN(c3cccc(C(F)(F)F)c3)CC2)n2nc(-c3ccccc3)nc2n1,-0.73% (inactive),–
CCOc1ccccc1NC(=O)C1CCCN(S(=O)(=O)c2cn(C)cn2)C1 (configuration not stated),-5.71% (inactive),–
CSc1ccccc1C(=O)NCc1ccccc1,3.41% (inactive),–
CCc1ccc(CN(C)Cc2nc(Cc3ccccc3)no2)nc1,3.54% (inactive),–
COc1ccc(-c2csc(Cc3nc(O)cs3)n2)cc1,–,2.69 µM (active)
CC1(c2nnc(Cc3ccccc3)o2)CC(c2ccccc2F)=NO1 (configuration not stated),3.85% (inactive),–
O=C(Nc1ccncc1)c1ccc([N+](=O)[O-])cc1Cl,-8.87% (inactive),–
Cc1ccc(Sc2cc(C(=O)c3ccccc3C(=O)O)ccc2[N+](=O)[O-])cc1,1.6% (inactive),–
CC1CCN(C2=NC(=O)/C(=C/c3ccc(O)cc3)S2)CC1,–,10.7 µM (active)
O=C(COC(=O)c1ccc(O)cc1O)NNC(=O)c1cccs1,0.579% (inactive),–
CSc1ccc(CCNC(=O)c2cc(C)nc3c2c(C)nn3-c2cccc(F)c2)cc1,-1.61% (inactive),–
CCc1cc(C(c2ccccc2OC)N2CCOCC2)c(NC(=O)c2ccccc2)s1 (configuration not stated),-1.35% (inactive),–
O=C(Cn1c(COc2ccccc2)nc2ccccc21)Nc1cc(Cl)c(Cl)cc1Cl,0.398% (inactive),–
CC(C)COC(=O)c1ccc(NC(=O)C2C3C=CC(C3)C2C(=O)O)cc1 (configuration not stated),–,19 µM (active)
COc1cc(Cl)ccc1Nc1ncc(C(=O)N2CCN(c3ccccc3OC)CC2)c2ccccc12,-0.617% (inactive),–
CCOC(=O)c1cc2c(=O)n3ccccc3nc2n(CC2CCCO2)c1=NC(=O)c1ccccc1Br (configuration not stated),-2.15% (inactive),–
Cc1ccc(CN2CCC(CNC(=O)c3cnn(-c4ccc(C)cc4)c3C3CCN(C(=O)OC(C)(C)C)CC3)CC2)cc1,-2.42% (inactive),–
CCCc1cc(=O)oc2c(C)c(OCC(=O)N3CCC(C(=O)O)CC3)ccc12,3.56% (inactive),–

SMILES,"activity change, negative = inhibition",Potency
Cc1noc(C)c1-c1ccc2ncnc(NC(C)c3ccco3)c2c1 (configuration not stated),1.6% (inactive),–
COc1cc(SC)ccc1C(=O)NCCOc1ccccc1Cl,–,6.01 µM (active)
O=C(NCc1ccccc1)c1ccc2c(c1)nc1n2CCCCC1,–,19 µM (active)
Cc1ccc2cc(/C=N/NC(=O)[C@@H]3CCCN3)c(Cl)nc2c1,-3.8% (inactive),–
COc1ccc(S(=O)(=O)N2CCN(CC(=O)N3c4ccccc4CC3C)CC2)cc1OC (configuration not stated),-2.58% (inactive),–
O=C(Nc1ccccn1)C1CCN(S(=O)(=O)c2ccc3c(c2)OCCO3)CC1,–,19 µM (active)
CCCN1CCN(CCCNC(=O)c2cnn(-c3ccc(C)cc3)c2-n2cccc2)CC1,1.38% (inactive),–
CN(CC(=O)NCCN1CCOCC1)S(=O)(=O)c1ccc(F)cc1,2.29% (inactive),–
COc1ccc(Cl)cc1NC(=O)c1cccc(N2C(=O)C3CC=CCC3C2=O)c1 (configuration not stated),3.07% (inactive),–
CCOC(=O)c1cc2c(=O)n3ccccc3nc2n(CC2CCCO2)c1=NC(=O)c1ccc(C(C)(C)C)cc1 (configuration not stated),1.25% (inactive),–
O=c1n(Cc2cccc(C(F)(F)F)c2)c2ccccc2c2nc(-c3ccccc3)nn12,4.37% (inactive),–
O=[N+]([O-])c1cc(-c2nc(-c3ccccc3)no2)ccc1NCc1ccco1,-8.68% (inactive),–
c1ccc(-n2nc3ccccc3n2)cc1,–,19 µM (active)
Cc1ccc(-n2nc(CO)c(C(=O)NCCc3ccccc3)n2)cc1,-0.322% (inactive),–
Cc1cccc(S(=O)(=O)c2cn(Cc3ccccc3)c3cc(N4CCOCC4)c(F)cc3c2=O)c1,-6.65% (inactive),–
COc1cc(SC)ccc1C(=O)Nc1nc(C)cs1,–,0.0757 µM (active)
Cc1nn(Cc2ccccc2)c(C)c1CNC(=O)c1ccc(F)c(S(=O)(=O)N2CCOCC2)c1,5.42% (inactive),–
COc1cccc(CNC(=O)Cc2csc(Nc3nc(=S)[nH]c4ccccc34)n2)c1,-0.0432% (inactive),–
COc1ccc(C(=O)N2CCN(c3ncccn3)CC2)cc1S(=O)(=O)N1CCOCC1,1.48% (inactive),–
Cc1cc(C)c2c(=O)[nH]c(SCC(=O)Nc3ccc(Br)cc3)nc2n1,-9.23% (inactive),–
CSCCNCc1cn(-c2ccc(F)cc2F)nc1-c1ccccc1C,1.46% (inactive),–
